# Where “and” joins values, the source holds several entries; their conditions need not be identical. Equal entries are not always repeated. Inconclusive results are not listed. Entries that show only a call come without a potency. Some compounds were tested as several samples or in several runs, with calls that do not always agree. Calls of active or inactive are those of the source. Calls follow the shape of the dose curve; as a rule, active = well fitted curve in the direction sought with a large enough effect in the repeat runs; inconclusive = weak or mixed curves; inactive = no such curve, though single readings can be large; an effect the other way counts as inactive or inconclusive.
# Target: Luciferin 4-monooxygenase (Photinus pyralis) (UniProt P08659)
# Sequence (P08659 whole entry, looked up): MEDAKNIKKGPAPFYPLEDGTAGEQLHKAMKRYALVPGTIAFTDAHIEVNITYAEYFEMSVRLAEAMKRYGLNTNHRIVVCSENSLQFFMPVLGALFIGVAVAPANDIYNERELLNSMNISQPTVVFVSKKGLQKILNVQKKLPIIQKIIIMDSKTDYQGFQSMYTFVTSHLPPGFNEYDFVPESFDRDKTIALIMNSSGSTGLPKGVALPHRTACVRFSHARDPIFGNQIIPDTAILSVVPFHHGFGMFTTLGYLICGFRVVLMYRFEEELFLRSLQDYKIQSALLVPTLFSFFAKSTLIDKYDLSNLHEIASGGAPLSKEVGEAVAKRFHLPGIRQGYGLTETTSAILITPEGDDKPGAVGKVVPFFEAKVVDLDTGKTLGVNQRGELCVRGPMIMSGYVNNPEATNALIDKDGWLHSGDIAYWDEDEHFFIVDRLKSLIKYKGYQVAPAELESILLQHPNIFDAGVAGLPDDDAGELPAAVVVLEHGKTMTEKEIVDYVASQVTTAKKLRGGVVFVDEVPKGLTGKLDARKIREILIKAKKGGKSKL
# Assay: qHTS assay to identify small molecule inhibitors of firefly luciferase (AID 1224835); also: nearly all actives have a fitted effect of over 25% in size; also: potency is read from the fitted curve at half-maximal effect
# Conditions: purified P. pyralis luciferase, luminescence inhibition; series mostly up to 115 µM; activity change, negative = inhibition: at the top concentration
# Outline: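 Inhibition of purified Photinus luciferase is measured by luminescence. Substrate levels (D-luciferin, ATP) sit at their KM values. Each compound is tested in a concentration series.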
SMILES,Potency,"activity change, negative = inhibition"
Nc1cccc(C(F)(F)F)c1,inactive,–
CO[Si](CCCNCCN)(OC)OC,inactive,–
CC(COCC(C)OC(=O)c1ccccc1)OC(=O)c1ccccc1 (stereo not drawn),inactive,–
C=C(C)CC(C)(C)C,inactive,–
CC(=O)OC[C@H]1O[C@@](COC(C)=O)(O[C@H]2O[C@H](COC(C)=O)[C@@H](OC(C)=O)[C@H](OC(C)=O)[C@H]2OC(C)=O)[C@@H](OC(C)=O)[C@@H]1OC(C)=O,inactive,–
Nc1cccc(N)n1,inactive,–
Cc1cc(C)c(O)c(C)c1,inactive,–
NC(=O)NC(N)=O,inactive,–
COC(=O)CCCCC(=O)OC,inactive,–
OC[C@H]1O[C@@H](Oc2ccc(O)cc2)[C@H](O)[C@@H](O)[C@@H]1O,inactive,–
Oc1ccc(Cc2ccccc2O)cc1,–,-10% (inactive)
C[n+]1ccn(CCO)c1,inactive,–
CN=C(NC#N)NCCSCc1nc[nH]c1C,inactive,–
Brc1ccc(Oc2ccc(Br)cc2)cc1,inactive,–
CCCCCNCCCCC,inactive,–
CN1Cc2c(N)cccc2C(c2ccccc2)C1 (stereo not drawn),inactive,–
CC/C(C)=N/O,inactive,–

SMILES,Potency,"activity change, negative = inhibition"
CCCOC(=O)NCCCN(C)C,inactive,–
OC1CCCCC1,inactive,–
C[Si](C)(C)N[Si](C)(C)C,inactive,–
Nc1nc(N)c2nc(-c3ccccc3)c(N)nc2n1,40.4 µM (active) and 39.9 µM (active),–
CCCCCCCCO,inactive,–
N#CCC(=O)O,inactive,–
CN1CCCC1=O,inactive,–
OCC(O)CS (stereo not drawn),inactive,–
O=[N+]([O-])c1ccccc1C(F)(F)F,inactive,–
CC1=CC(=O)CC(C)(C)C1,36.6 µM (active) and inactive,–
Cc1ccncc1,inactive,–
CC(CN1c2ccccc2Sc2ccccc21)N(C)C (stereo not drawn),inactive,–
CCCCCCCCC(=O)O,inactive,–
CC(=O)C(C)C,inactive,–
Cc1cc(CC(=O)O)n(C)c1C(=O)c1ccc(Cl)cc1,inactive,–
Cc1ccc(C)c(S(=O)(=O)O)c1,inactive,–
C=C(CC(=O)O)C(=O)O,inactive,–

# Tested on: not listed separately
# Assay: qHTS assay to identify small molecule agonists of the constitutive androstane receptor (CAR) signaling pathway - cell viability counter screen (AID 1224836); also: nearly all actives have a fitted effect of over 45% in size; also: potency is read from the fitted curve at half-maximal effect
# Conditions: HepG2-CYP2B6-hCAR viability, CellTiter-Fluor, 23 h, PK11195 added to every well; series mostly up to 92.4 µM; viability change, negative = cytotoxic: at the top concentration
# Outline: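 Cell viability multiplexed with the CAR agonist screen: CellTiter-Fluor fluorescence after 23 hr at 37 C. HepG2-CYP2B6-hCAR cells got compounds at 15 concentrations with PK11195 at 0.75 uM final.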
SMILES,Potency,"viability change, negative = cytotoxic"
Nc1cccc(C(F)(F)F)c1,inactive,–
CO[Si](CCCNCCN)(OC)OC,inactive,–
CC(COCC(C)OC(=O)c1ccccc1)OC(=O)c1ccccc1 (stereo not drawn),inactive,–
C=C(C)CC(C)(C)C,inactive,–
CC(=O)OC[C@H]1O[C@@](COC(C)=O)(O[C@H]2O[C@H](COC(C)=O)[C@@H](OC(C)=O)[C@H](OC(C)=O)[C@H]2OC(C)=O)[C@@H](OC(C)=O)[C@@H]1OC(C)=O,inactive,–
Nc1cccc(N)n1,inactive,–
NC1CCCCC1N (stereo not drawn),inactive,–
NC(=O)NC(N)=O,inactive,–
OC[C@H]1O[C@@H](Oc2ccc(O)cc2)[C@H](O)[C@@H](O)[C@@H]1O,inactive,–
Oc1ccc(Cc2ccccc2O)cc1,inactive,–
CN=C(NC#N)NCCSCc1nc[nH]c1C,inactive,–
CCCCCNCCCCC,inactive,–
CN1Cc2c(N)cccc2C(c2ccccc2)C1 (stereo not drawn),inactive,–
CCCOC(=O)NCCCN(C)C,inactive,–
OC1CCCCC1,inactive,–
C[Si](C)(C)N[Si](C)(C)C,inactive,–
Nc1nc(N)c2nc(-c3ccccc3)c(N)nc2n1,–,-1.01% [at 42.5 µM] (inactive)
CCCCCCCCO,inactive,–
N#CCC(=O)O,inactive,–
OCC(O)CS (stereo not drawn),inactive,–
O=[N+]([O-])c1ccccc1C(F)(F)F,inactive,–
CC(C=O)Cc1ccc(C(C)(C)C)cc1 (stereo not drawn),inactive,–
Cc1ccncc1,inactive,–
CC(CN1c2ccccc2Sc2ccccc21)N(C)C (stereo not drawn),54.5 µM (active),–
CCCCCCCCC(=O)O,inactive,–
CC(=O)C(C)C,inactive,–
Cc1cc(CC(=O)O)n(C)c1C(=O)c1ccc(Cl)cc1,inactive,–
Cc1ccc(C)c(S(=O)(=O)O)c1,inactive,–
O=c1n(CCCN2CCN(c3cccc(Cl)c3)CC2)nc2ccccn12,inactive,–

# Tested on: not listed separately
# Assay: qHTS assay to identify small molecule antagonists of the constitutive androstane receptor (CAR) signaling pathway - cell viability counter screen (AID 1224837); also: nearly all actives have a fitted effect of over 45% in size
# Conditions: HepG2-CYP2B6-hCAR viability, CellTiter-Fluor, 23 h, co-treated with 50 nM CITCO; series mostly up to 92.4 µM; activity change, negative = cytotoxicity: at the top concentration
# Outline: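 Read-out: CellTiter-Fluor fluorescence after 23 hr at 37 C/5% CO2. Cells: HepG2 double-stable for hCAR and CYP2B6-2.2kb. Compounds tested at 15 concentrations in the presence of CITCO, final concentration 50 nM.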
row,SMILES,Potency
1,Nc1cccc(C(F)(F)F)c1,inactive
2,CO[Si](CCCNCCN)(OC)OC,inactive
3,CC(COCC(C)OC(=O)c1ccccc1)OC(=O)c1ccccc1 (stereo not drawn),inactive
4,C=C(C)CC(C)(C)C,inactive
5,CC(=O)OC[C@H]1O[C@@](COC(C)=O)(O[C@H]2O[C@H](COC(C)=O)[C@@H](OC(C)=O)[C@H](OC(C)=O)[C@H]2OC(C)=O)[C@@H](OC(C)=O)[C@@H]1OC(C)=O,inactive
6,Nc1cccc(N)n1,inactive
7,Cc1cc(C)c(O)c(C)c1,inactive
8,NC1CCCCC1N (stereo not drawn),inactive
9,OCCOCCOCCOCCOCCO,inactive
10,NC(=O)NC(N)=O,inactive
11,COC(=O)CCCCC(=O)OC,inactive
12,OC[C@H]1O[C@@H](Oc2ccc(O)cc2)[C@H](O)[C@@H](O)[C@@H]1O,inactive
13,Oc1ccc(Cc2ccccc2O)cc1,inactive
14,C[n+]1ccn(CCO)c1,inactive
15,CN=C(NC#N)NCCSCc1nc[nH]c1C,inactive
16,Brc1ccc(Oc2ccc(Br)cc2)cc1,inactive
17,CCCCCNCCCCC,inactive
18,CN1Cc2c(N)cccc2C(c2ccccc2)C1 (stereo not drawn),inactive

row,SMILES,Potency
1,CC/C(C)=N/O,inactive
2,CCCOC(=O)NCCCN(C)C,inactive
3,OC1CCCCC1,inactive
4,C[Si](C)(C)N[Si](C)(C)C,inactive
5,Nc1nc(N)c2nc(-c3ccccc3)c(N)nc2n1,inactive
6,CCCCCCCCO,inactive
7,N#CCC(=O)O,inactive
8,CN1CCCC1=O,inactive
9,OCC(O)CS (stereo not drawn),inactive
10,O=[N+]([O-])c1ccccc1C(F)(F)F,inactive
11,CC(C=O)Cc1ccc(C(C)(C)C)cc1 (stereo not drawn),inactive
12,Cc1ccncc1,inactive
13,CCCCCCCCC(=O)O,inactive
14,CC(=O)C(C)C,inactive
15,Cc1cc(CC(=O)O)n(C)c1C(=O)c1ccc(Cl)cc1,inactive
16,Cc1ccc(C)c(S(=O)(=O)O)c1,inactive
17,O=c1n(CCCN2CCN(c3cccc(Cl)c3)CC2)nc2ccccn12,inactive
